# G9a inh – qHTS Assay for Inhibitors of Histone Lysine Methyltransferase G9a | G9a H3K9 monomethylation, AlphaScreen, 2 h | Potency, µM (doses to about 102 µM), actives largely listed as inhibitors | 8.8% of 350,000 active; further: nearly all actives have a fitted effect of over 75% in size
#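 G9a (20 nM) was preincubated 15 min with compound, then reacted 2 h at room temperature with 500 nM biotin-H3K9 peptide and 20 µM SAM. Monomethyl-H3K9 detected by AlphaScreen using anti-H3K9me1 antibody.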
# JMJD2A Tudor – qHTS Assay for Inhibitors of JMJD2A-Tudor Domain; AlphaScreen JMJD2A-Tudor / H3K4me3 peptide binding; Potency, µM (titrated, usually from 114 µM), hits mostly inhibitors; 4.4% of 390,000 active; further: nearly all actives have a fitted effect of over 50% in size
# BAZ2B block – qHTS Assay for Inhibitors of BAZ2B. AlphaScreen BAZ2B-H3K14Ac peptide displacement. Potency, µM (titrated, usually from 114 µM), actives largely listed as inhibitors. AID 504333, 2011. 4.4% of 360,000 active. Bromodomain adjacent to zinc finger domain protein 2B (Homo sapiens), Q9UIF8; further: nearly all actives have a fitted effect of over 60% in size
#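 Complex of BAZ2B and biotin-H3K14Ac (50 nM apiece) forms over 30 min at RT, then faces library compounds up to 110 uM for another 30 min; AlphaScreen beads added, 20 min dark incubation, luminescence read.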
# HP1b binding inh – HTS for Inhibitors of HP1-beta Chromodomain Interactions with Methylated Histone Tails; Chromobox protein homolog 1 (Homo sapiens), P83916; AlphaScreen HP1-beta / biotin-H3K9me3 peptide binding; Potency, µM (top dose mostly 114 µM), actives largely listed as inhibitors; 0.56% of 390,000 active; AID 540317, 2011; further: nearly all actives have a fitted effect of over 70% in size
#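 Compound inhibition of the preformed complex between 50 nM HP1-beta and 50 nM biotinylated H3K9me3 peptide was read by AlphaScreen. Buffer was PBS pH 7.4 with 0.01% Tween-20. Incubations ran 30 min at room temperature, with 10 ug/mL donor/acceptor beads.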
# GLS inh – qHTS for Inhibitors of Glutaminase (GLS). 0.21% of 410,000 active. Potency, µM (doses to about 45.5 µM), usual class: inhibitors. GLS enzymatic activity, qHTS titration
#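 Glutamate formation by hKGA was monitored fluorometrically using coupled glutamate oxidase, HRP and Amplex Red. Substrate was added as 1 mM L-glutamine solution; incubation was 30 min at RT after an initial read.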
# A number is an active result; . = inactive; ? = inconclusive; / = not tested or not shown; ! = not active in a repeat; [ ] = dose if it differs, or a comment. The list is not random: actives were taken first. Their share in the collection is about 10%. The call rests on the fitted dose curve; in most records, active means well fitted curve in the direction sought with a large enough effect; inconclusive means small, poorly fitted or top-dose-only effect, or another doubt; inactive means no such curve, though single readings can be large; an effect the other way counts as inactive or inconclusive.
SMILES,G9a inh,JMJD2A Tudor,BAZ2B block,HP1b binding inh,GLS inh
O=C(Nc1ccccc1)Nc1ccc(Oc2cccnc2)nc1,.,.,?,.,.
Cc1ccc(C)c(N2CCN(C(=S)Nc3ccc4nc(N5CCN(C)CC5)cc(C)c4c3)CC2)c1,40µM,.,.,.,.
O=C1C(Cl)=C(N2CCN(c3ccccc3[N+](=O)[O-])CC2)C(=O)c2ccccc21,7.94µM,5.01µM,2.51µM,8.91µM,.
O=C(N/N=C/c1ccc(O)c(O)c1)c1ccc(CSc2cccc3cccnc23)cc1,35.5µM,?,?,?,.
COc1ccc(NC(=O)CS(=O)(=O)c2cn(CC(=O)N3CCOCC3)c3ccccc23)cc1OC,35µM,.,.,.,.
CN(Cc1nc2ccccc2n1C)C(=O)c1cccs1,.,.,.,.,.
COC(=O)N1CC=CC1(C)C(=O)NCc1cc(F)cc(C(F)(F)F)c1 (configuration not stated),.,.,.,.,.
CN(C)/C=C/c1c([N+](=O)[O-])c2ccc(O)cc2n1-c1ccccc1,/,?,35µM,.,8.9µM
Oc1ccc(Oc2ccc(Oc3ccc(O)cc3)cc2)cc1,.[0.501 µM],.,.,.,.
COc1cc(/C=N/Nc2nc3ccccc3[nH]2)ccc1O,.,.,?,.,.
Cc1ccc2[nH]c3c(N4CCN(Cc5ccc6c(c5)OCO6)CC4)ncnc3c2c1,50.1µM,/,?,/,/
O=C(CNC(=O)c1ccccc1O)N/N=C/c1ccccn1,.,.,.,.,.
CCOc1ccc(Cc2nnc(SCC(=O)c3ccc(OC)cc3)o2)cc1,?,.,.,.,.
O=C(Cn1cc(COc2c(F)c(F)cc(F)c2F)nn1)c1ccc(O)cc1,/,40µM,/,.,.
COc1ccc(C(=O)OCC(=O)NC(Cc2ccccc2)C(C)=O)cc1S(=O)(=O)N1CCCC1 (configuration not stated),56.2µM,.,.,.,.
O=C(Nc1ccccc1Br)c1cc(=O)c2ccccc2o1,?,.,.,.,.
COc1ccc([C@@H]2Sc3ccccc3N(CCN(C)C)C(=O)[C@@H]2OC(C)=O)cc1,3.16µM!,.,.,.,.
O=C(O)COc1ccccc1/C=N/n1c(C2CCCCC2)n[nH]c1=S,8.91µM,25.1µM,.,.,.
CC12CCC(=O)N1C(C(=O)Nc1nnc(SCc3ccccc3F)s1)CS2 (configuration not stated),79.4µM,.,.,.,.
CCC1CN(C(=O)NCc2cccc(OC)c2)c2ccccc2O1 (configuration not stated),.,.,.,.,.
CCC(Sc1nnc(-c2ccc(C)c(Cl)c2)n1CC)C(=O)Nc1nccs1 (configuration not stated),?,89µM,.,.,.
CCC(N=c1cc(-c2ccc(OC)c(OC)c2)oc2ccc(C)cc12)C(=O)O (configuration not stated),.,.,.,.,.
CCNc1nc(NCC)nc(SCCOC(=O)c2ccccc2)n1,.,.,.,.,.
O=S(=O)(Nc1cccc2ncccc12)c1cccs1,.,56µM,56µM,.,.
Cc1nc(NC(=O)C2CCCC2)sc1Cc1ccc2c(c1)OCO2,?,?,50µM,.,.
SMILES,G9a inh,JMJD2A Tudor,BAZ2B block,HP1b binding inh,GLS inh
Cc1ccccc1C(=O)NNC(=O)C(C)N1C(=O)c2ccccc2C1=O (configuration not stated),11µM,.,.,.,.
CCOC(=O)C(NC(=O)CC)(Nc1nc2c(s1)CCCC2)C(F)(F)F (configuration not stated),?,.,.,.,.
O=C(O)CCC/C=C\C[C@@H]1[C@@H](/C=C/[C@@H](O)COc2cccc(C(F)(F)F)c2)[C@H](O)C[C@@H]1O,.,/,/,/,.
O=[N+]([O-])c1ccc(/C=N/n2c(-c3ccccc3)n[nH]c2=S)cc1,0.56µM,40µM,.,.,.
COc1ccc(C)c2sc(N(CCN(C)C)C(=O)c3ccc4ccccc4c3)nc12,50µM,?,?,.,.
O=C(O)c1cccc2c1C(=O)c1ccccc1-2,/,.,.,.,.
Cc1ccn2cc(CNS(=O)(=O)c3ccc4ccccc4c3)nc2c1,71µM,.,.,.,.
O=c1[nH]c(=S)[nH]c2sc3c(c12)CCCCCC3,2.2µM,?,.,.,.
COc1ccc(NC(C)=O)cc1NC(=O)C1(c2cccs2)CCOCC1,.,.,.,.,.
Cc1nnc(NC(=O)c2ccc(S(=O)(=O)N3CCCCC3C)cc2)o1 (configuration not stated),/,?,.,.,.
NC(=O)C1CCCN(C(=O)c2cccc(S(=O)(=O)N3CCCCCC3)c2)C1 (configuration not stated),.,.,.,.,.
CCc1cc2c(CN(C)Cc3ccccc3F)cc(=O)oc2cc1O,50µM,.,.,.,.
COc1ccc(CCN2CC(C(=O)N(C)Cc3cccnc3)CC2=O)cc1OC (configuration not stated),.,.,.,.,.
Cc1ccc(S(=O)(=O)c2nnn(-c3ccc(F)c(Cl)c3)c2N)cc1,.,.,.,.,.
C=CCN1C=C2C(=O)C(C)(OC(=O)CCC(=O)OC)C(=O)C(Br)=C2C=C1c1ccc(OC)cc1 (configuration not stated),.[12.7 µM],?,?,.,.
CSCC[C@H](NC(=O)N1CCn2c1nc1ccccc12)C(=O)N[C@@H](C(=O)O)c1ccccc1,.[12.7 µM],.,.,.,.
CNc1nc(C(=O)O)nc(N2CCOCC2)n1,5.6µM,4.5µM,11µM,.,.
O=C(O)c1cccc(NS(=O)(=O)/C=C/c2ccccc2)c1,.,.,.,.,.
COc1ccc(OC)c(NC(=O)[C@@H]2CCCN2C(=O)c2cccs2)c1,.,.,.,.,.
CSc1nnc(-c2cccc(NC(=S)NN)c2)o1,7.9µM,.,?,.,.
Cc1ccc(-n2nc(C)c3c2OC(N)=C(C#N)C3c2ccc(C)o2)cc1 (configuration not stated),8.9µM,11µM,10µM,.,.
O=C(C1=NN[C@@H]2C(=O)N(c3cccc(C(F)(F)F)c3)C(=O)[C@H]12)C(c1ccccc1)c1ccccc1,.,.,.,.,.
O=C(Nc1ccon1)c1ccc(N2CCCCC2)c([N+](=O)[O-])c1,.,?,?,.,.
Cc1ccc(CN2CCN(/N=C/c3cccnc3)CC2)cc1,.,.,.,.,.
O=C(CCc1n[nH]c(=O)[nH]c1=O)N/N=C/c1ccco1,?,.,50µM,.,.
SMILES,G9a inh,JMJD2A Tudor,BAZ2B block,HP1b binding inh,GLS inh
COc1cccc(-c2nc(CS(=O)CC(=O)NCc3ccccc3Cl)c(C)o2)c1 (configuration not stated),35.5µM,.,.,.,.
CCNS(=O)(=O)c1ccc(NC(=O)c2ccccc2SCCOC)cc1,16µM,.,.,.,.
CCOC(=O)N1CCN(C(=O)COC(=O)C2CCN(S(=O)(=O)c3c(Cl)cccc3Cl)CC2)CC1,50µM,.,.,.,.
CC(=O)Nc1ccc(S(=O)(=O)NC(CC(=O)O)c2ccc(C)cc2)cc1 (configuration not stated),.,.,.,.,.
COCCn1c(SCc2nc3ccccc3c(=O)[nH]2)nc2ccccc2c1=O,.,.,.,.,.
O=C(c1ccc(NS(=O)(=O)c2cccc([N+](=O)[O-])c2)cc1)N1CCCCCC1,.,.,.,.,.
